The text below walks through data of PubChem BioAssay.

The structures appear in SMILES notation. The source made the active and inactive calls.

Test [1] deals with PRMT1 (protein arginine N-methyltransferase 1). Briefly: small molecules binding arginine methyltransferase PRMT1 – biochemical, small-molecule microarray, 635 nm fluorescence, primary screen (AID 1088).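 Also: binding of Prmt1 protein to compounds spotted on small-molecule microarray slides.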 As to conditions: higher = more signal.
A short description of test [2]: growth effects on S. cerevisiae YJM789 – YJM789 clinical isolate, OD600, 24 h, basal, primary screen (AID 1089).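 Also: growth of clinical yeast isolate S. cerevisiae YJM 789 seeded 1000 cells per well; test concentration not given here.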 To be noted: higher = more signal, called active from +8 up or from −8 down.
A short description of test [3]: S. pombe growth modifiers, basal conditions – strain 972, OD600, 24 h, no modulator, primary screen (AID 1090).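 Also: basal condition with compound alone and no growth modifier present; test concentration not given here.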 To be noted: S. pombe 972 growth, higher = more signal, called active from +8 up or from −8 down.
The nature of test [4]: budding yeast growth modifiers under rapamycin – strain BY4716, OD600, 96 h, primary screen (AID 1091). Also: test concentration not given here. As to conditions: S. cerevisiae BY4716 + rapamycin, higher = more signal, called active from +8 up or from −8 down.
The target in test [5] is Torsin-1A-interacting protein 2 (Homo sapiens) (UniProt Q8NFQ8). Briefly: small molecules binding lysate-expressed LULL1 – cell lysate, human LULL1 lysate, 635/667 nm fluorescence, primary screen (AID 1092).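 Also: probe is lysate of COS7 cells overexpressing human LULL1; score merges per-feature 667 nm fluorescence with signal-to-noise.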 To be noted: small-molecule microarray, hLULL1 lysate binding, 635 nm fluorescence; higher = more signal.
Torsin-1A-interacting protein 2 (Homo sapiens), sequence (Q8NFQ8 whole entry, looked up): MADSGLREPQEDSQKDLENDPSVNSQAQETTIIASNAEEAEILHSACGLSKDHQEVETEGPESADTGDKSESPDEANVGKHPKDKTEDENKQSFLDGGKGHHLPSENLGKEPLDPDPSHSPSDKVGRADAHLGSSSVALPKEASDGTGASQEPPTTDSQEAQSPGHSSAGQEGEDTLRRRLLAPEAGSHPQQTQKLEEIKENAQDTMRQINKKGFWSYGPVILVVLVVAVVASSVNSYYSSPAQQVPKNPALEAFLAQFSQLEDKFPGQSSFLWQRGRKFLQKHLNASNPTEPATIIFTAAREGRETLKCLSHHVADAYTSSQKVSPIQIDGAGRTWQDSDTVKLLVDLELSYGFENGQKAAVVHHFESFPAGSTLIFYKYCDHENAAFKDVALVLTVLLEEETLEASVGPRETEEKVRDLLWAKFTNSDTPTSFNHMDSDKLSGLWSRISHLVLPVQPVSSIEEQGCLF
Test [6] is described as follows: optical density change of DRC41 E. coli – strain DRC41, OD650, 24 h, E. coli filamentation project, primary screen (AID 1093).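 Also: MC1000 strain lacking acrAB efflux and sulA so SOS filamentation is blocked; test concentration not given here.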 As to conditions: E. coli DRC41 growth, higher = more signal, called active from +8 up or from −8 down.
A short description of test [7]: probe aLefty2 binding to arrayed compounds – biochemical, biotinylated probe, 635/667 nm fluorescence, primary screen (AID 1094).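 Also: score merges spot fluorescence near 667 nm with spot signal-to-noise ratio.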 To be noted: small-molecule microarray, higher = more signal.
Test [8] relates to Noggin (protein binding on small-molecule microarray). Nature of the test: small molecules binding Noggin protein – biochemical, 635/667 nm fluorescence, primary screen (AID 1095).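 Also: score merges 667 nm feature fluorescence with signal to noise over triplicate slides.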 To be noted: 635 nm fluorescence, higher = more signal.
For test [9], the target named is Neurogenic locus notch homolog protein 3 (Homo sapiens) (UniProt Q9UM47). Nature of the test: small molecules binding NOTCH3 protein – biochemical, 635/667 nm fluorescence, primary screen (AID 1096). To be noted: small-molecule microarray, 635 nm fluorescence, higher = more signal.
Neurogenic locus notch homolog protein 3 (Homo sapiens), sequence (Q9UM47 whole entry, looked up): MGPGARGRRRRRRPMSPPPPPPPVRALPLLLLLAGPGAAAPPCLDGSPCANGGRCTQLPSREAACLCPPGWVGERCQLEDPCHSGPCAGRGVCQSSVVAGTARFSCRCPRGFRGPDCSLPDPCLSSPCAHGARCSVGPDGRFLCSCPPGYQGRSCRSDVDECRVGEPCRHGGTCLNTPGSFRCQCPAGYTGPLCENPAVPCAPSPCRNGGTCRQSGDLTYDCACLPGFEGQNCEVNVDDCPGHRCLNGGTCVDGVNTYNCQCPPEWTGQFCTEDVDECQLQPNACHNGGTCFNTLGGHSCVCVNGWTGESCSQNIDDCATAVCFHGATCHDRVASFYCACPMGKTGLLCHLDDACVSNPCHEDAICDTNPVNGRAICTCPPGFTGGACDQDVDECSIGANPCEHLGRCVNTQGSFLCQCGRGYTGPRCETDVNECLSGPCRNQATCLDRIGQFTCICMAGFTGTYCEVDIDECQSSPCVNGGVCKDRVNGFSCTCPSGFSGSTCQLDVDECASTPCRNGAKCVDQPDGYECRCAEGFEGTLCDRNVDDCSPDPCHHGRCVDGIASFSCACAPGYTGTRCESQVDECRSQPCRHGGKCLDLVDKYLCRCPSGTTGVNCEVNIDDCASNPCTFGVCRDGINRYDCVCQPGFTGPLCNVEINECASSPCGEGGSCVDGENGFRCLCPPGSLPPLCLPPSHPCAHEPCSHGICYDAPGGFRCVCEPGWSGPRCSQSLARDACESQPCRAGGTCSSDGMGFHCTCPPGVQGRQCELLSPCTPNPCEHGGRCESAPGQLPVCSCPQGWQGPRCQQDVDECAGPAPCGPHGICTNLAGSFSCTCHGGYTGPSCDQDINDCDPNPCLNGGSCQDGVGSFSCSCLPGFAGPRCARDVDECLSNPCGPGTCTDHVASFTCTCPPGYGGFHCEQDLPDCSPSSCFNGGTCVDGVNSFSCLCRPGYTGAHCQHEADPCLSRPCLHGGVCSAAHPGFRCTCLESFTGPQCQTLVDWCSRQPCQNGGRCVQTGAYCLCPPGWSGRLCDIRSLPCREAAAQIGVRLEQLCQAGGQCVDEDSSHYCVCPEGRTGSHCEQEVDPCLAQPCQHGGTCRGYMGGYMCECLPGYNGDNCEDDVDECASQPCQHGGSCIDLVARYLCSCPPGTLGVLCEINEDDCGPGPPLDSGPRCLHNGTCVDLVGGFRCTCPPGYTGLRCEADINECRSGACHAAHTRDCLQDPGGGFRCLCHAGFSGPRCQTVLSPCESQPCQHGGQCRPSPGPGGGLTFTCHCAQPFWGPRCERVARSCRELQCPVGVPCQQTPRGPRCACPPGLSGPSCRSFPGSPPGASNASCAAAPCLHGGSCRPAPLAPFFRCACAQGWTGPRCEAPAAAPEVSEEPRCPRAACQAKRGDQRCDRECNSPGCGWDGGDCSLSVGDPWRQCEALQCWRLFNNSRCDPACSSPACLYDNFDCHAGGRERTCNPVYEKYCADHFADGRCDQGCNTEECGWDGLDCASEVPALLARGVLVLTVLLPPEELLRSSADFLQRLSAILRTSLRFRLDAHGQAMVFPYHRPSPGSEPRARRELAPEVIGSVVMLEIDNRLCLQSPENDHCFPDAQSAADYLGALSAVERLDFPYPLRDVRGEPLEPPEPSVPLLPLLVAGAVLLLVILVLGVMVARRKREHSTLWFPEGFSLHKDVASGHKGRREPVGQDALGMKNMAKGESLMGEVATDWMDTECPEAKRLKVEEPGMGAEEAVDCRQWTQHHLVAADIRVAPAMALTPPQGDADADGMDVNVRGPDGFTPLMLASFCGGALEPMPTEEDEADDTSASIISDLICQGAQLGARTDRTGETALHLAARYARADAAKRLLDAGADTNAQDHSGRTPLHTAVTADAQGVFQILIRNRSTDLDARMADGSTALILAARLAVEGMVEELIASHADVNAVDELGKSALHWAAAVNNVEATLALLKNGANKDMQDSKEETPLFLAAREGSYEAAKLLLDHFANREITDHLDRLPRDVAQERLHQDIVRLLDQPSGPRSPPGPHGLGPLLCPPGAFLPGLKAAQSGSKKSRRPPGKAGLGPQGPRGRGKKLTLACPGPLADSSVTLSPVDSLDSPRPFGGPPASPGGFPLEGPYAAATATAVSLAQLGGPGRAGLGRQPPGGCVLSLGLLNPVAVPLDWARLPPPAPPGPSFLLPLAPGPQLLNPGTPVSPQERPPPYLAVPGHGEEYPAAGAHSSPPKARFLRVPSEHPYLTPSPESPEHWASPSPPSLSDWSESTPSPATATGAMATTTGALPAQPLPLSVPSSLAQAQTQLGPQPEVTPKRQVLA
Test [10] can be described thus: probe aEGFR binding to arrayed compounds – biochemical, biotinylated probe, 635/667 nm fluorescence, primary screen (AID 1097).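 Also: probe is a biotinylated anti-EGFR antibody binding compounds printed on slides; score combines fluorescence near 667 nm and signal to noise of each spot.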 As to conditions: small-molecule microarray, higher = more signal.

In the case of `Cc1ccc(S[C@]2(C(=O)NCC(C)C)CC(=O)N(Cc3ccccc3Cl)[C@@H]2c2ccc(CO)cc2I)cc1`, the composite z-score in test [1] is 0.939; in test [5] it was 1.8; in [7], 0.225; in test [8], -1.08; in test [9], -0.309; in [10], -0.304. Also, the z-score in [2] is -1.38 (inactive); in [3] it was -1.87 (inactive); in test [4], 0.0522 (inactive); in test [6], -0.712 (inactive).

Take `COCCOC(=O)N1C(=O)[C@@]2(c3cc(C#Cc4ccc(OC)cc4)ccc31)[C@H](C(=O)NC[C@H](O)c1ccccc1)[C@H]1C(=O)O[C@H](c3ccccc3)[C@H](c3ccccc3)N1[C@@H]2c1ccc(O)cc1`: the composite z-score was 1.54 in test [1]; 2.49 in test [5]; -0.0159 in test [7]; 0.793 in test [8]; 1.05 in [9]; 0.268 in test [10]. In addition, the z-score is 0.254 (inactive) in test [2], 1.06 (inactive) in [3], 1.08 (inactive) in test [4] and 0.394 (inactive) in test [6].

As to `C=CCOC(=O)[C@@H]1[C@H]2C(=O)O[C@H](c3ccccc3)[C@H](c3ccccc3)N2[C@H](c2ccc(OCCOC(=O)[C@H]3C[C@H]4C(=O)N[C@@H](CCCCN(C)C)C(=O)N4[C@H]3c3cccc(OCCO)c3)cc2)[C@@]12C(=O)Nc1ccc(I)cc12`, the composite z-score in [1] was 1.56; in test [5] it was 2.81; in test [7], -0.0216; in [8], 1.03; in [9], 1.08; in test [10], -0.105. The z-score in [2] is 0.95 (inactive); in test [3], 0.688 (inactive); in [4], 3.87 (inactive); in test [6], 0.0565 (inactive).

With `O=C(N1CCCCC1)[C@@]1(Cc2ccccc2)COC(c2ccc(OCCCO)cc2)=N1`, the composite z-score in [1] is 1.31; in test [5] it was 3.21; in test [7], 0.511; in test [8] it was -0.315; in test [9], 0.622; in [10], 0.548. For the same compound, the z-score in [2] was -0.22 (inactive); in test [3], -5.35 (inactive); in test [4], 1.58 (inactive); in test [6], 1.06 (inactive).

On to `O=C(O)[C@]1(Cc2ccccc2)N=C(c2ccc(OCCCO)cc2)O[C@@H]1c1ccccc1`, for which the composite z-score in test [1] was -1.27; in test [5], 1.55; in test [7] it was -0.143; in test [8], -0.849; in test [9] it was -0.786; in [10] it was -0.208. In addition, the z-score in test [2] was 0.624 (inactive); in test [3], -0.695 (inactive); in test [4], 0.286 (inactive); in test [6], 0.377 (inactive).

Consider `O=C(O)[C@H](Cc1ccccc1)n1cc(-c2ccccn2)nn1`, for which the composite z-score in test [1] is 0.427; in test [5], 0.524; in test [7], -0.103; in test [8] it was 0.665; in test [9] it was 0.596; in test [10] it was -0.042. Besides, the z-score is 0.445 (inactive) in test [2], 1.25 (inactive) in test [3], -0.609 (inactive) in [4] and -0.631 (inactive) in test [6].

In the case of `COc1ccc([Si](C)(C)[C@@H]2[C@@H](CCO)O[C@]3(C(=O)N(Cc4cccc(N5C(=O)c6ccccc6Oc6ccccc65)c4)c4ccccc43)[C@H]2C)cc1`, the composite z-score in test [1] was 1.17; in test [5], 1.46; in test [7] it was -0.0666; in [8], -0.224; in [9] it was 0.0578; in test [10], -0.281. The z-score in test [2] is 2.79 (inactive); in [3] it was -0.483 (inactive); in test [4] it was 36.9 (active); in [6], 1.21 (inactive).

In the case of `Cc1ccc(S[C@]2(C(=O)NC3CC3)CC(=O)N(Cc3ccccc3Cl)[C@@H]2c2ccc(CO)cc2I)cc1`, the composite z-score in test [1] is 1.54; in test [5] it was 3.22; in test [7], 0.0448; in test [8], 1.34; in test [9] it was 0.304; in test [10], -0.0238. The z-score was -0.362 (inactive) in test [2], -1.83 (inactive) in test [3], 0.67 (inactive) in test [4] and 0.481 (inactive) in test [6].

Regarding `C[C@@H]1ON(c2ccc(C(=O)OC(C)(C)C)cc2)[C@H](c2ccc(Br)cc2)[C@H]1C(=O)N1C(=O)OC[C@H]1Cc1ccccc1`, the composite z-score worked out at 1.53 in test [1]; 2.22 in [5]; 0.149 in [7]; 0.633 in test [8]; 1.08 in test [9]; 0.0338 in [10]. The z-score is 0.689 (inactive) in test [2], 0.716 (inactive) in test [3], 0.71 (inactive) in test [4] and 0.425 (inactive) in test [6].

For the compound `COC(=O)[C@@]1(Cc2ccccc2)[C@H]2c3cc(C(=O)N4CCCC4)n(Cc4cc(F)cc5c4OCOC5)c3C[C@H]2CN1C(=O)c1ccccc1`, the composite z-score in test [1] was -0.149; in [5], 3.29; in [7], 0.331; in test [8], -0.584; in test [9], 0.924; in test [10], 0.115. Moreover, the z-score in test [2] was 1.33 (inactive); in test [3], 1.17 (inactive); in [4] it was 0.509 (inactive); in test [6] it was -0.542 (inactive).

For `CCCCC(CC)C(O)C1C=CC2C(=O)N(c3ccccc3)C(=O)C2N1Nc1ccc([N+](=O)[O-])cc1` (stereo not given), the composite z-score in [1] was 1.55; in test [5], 3.65; in test [7], 0.0958; in test [8], 0.547; in test [9] it was 1.03; in test [10], 0.11. In addition, the z-score in test [2] was -0.777 (inactive); in test [3], -0.126 (inactive); in [4], 1.44 (inactive); in [6], -0.191 (inactive).

Turning to `COc1cc2c(cc1O)C(C)N(Cc1cc3c(cc1Br)OCO3)CC2` (stereo not given), the composite z-score was -0.285 in [1]; 0.169 in test [5]; 0 in [7]; -1.03 in test [8]; -0.53 in test [9]; -0.0594 in [10]. Besides, the z-score was 0.406 (inactive) in test [2], -10.1 (active) in test [3], -1.35 (inactive) in test [4] and -0.471 (inactive) in [6].

As for `COc1cc2c(cc1OC)CN(C(=O)[C@@H]1[C@H]3C(=O)O[C@H](c4ccccc4)[C@H](c4ccccc4)N3[C@H](c3ccccc3OCCO)[C@@]13C(=O)Nc1ccc(C#CC4(O)CCCCCC4)cc13)CC2`, the composite z-score is 1.54 in test [1]; 2.09 in [5]; 0 in test [7]; 0.56 in test [8]; 0.896 in test [9]; -0.0357 in test [10]. In addition, the z-score is 2.74 (inactive) in test [2], 0.563 (inactive) in [3], 5.14 (inactive) in test [4] and 2.26 (inactive) in [6].

In the case of `O=C1NC(=O)C2C1C=CC(C(O)c1ccc3c(c1)OCO3)N2Nc1ccccn1` (stereo not given), the composite z-score in test [1] was 0.227; in [5], 2.78; in [7], 0.0787; in test [8], 0.233; in test [9], 0.552; in test [10], -0.0999. The z-score in test [2] is -0.976 (inactive); in test [3] it was 1.02 (inactive); in test [4], -0.939 (inactive); in test [6], -0.541 (inactive).

With `CO[C@H]1O[C@H](CO)[C@@H](OC(=O)Nc2ccccc2-c2ccccc2)[C@H](OC(=O)Nc2ccc3c(c2)OCO3)[C@@H]1OC(=O)Nc1ccc2c(c1)OCO2`, the composite z-score in test [1] was 1.53; in [5], 3.16; in test [7], -0.0269; in test [8], 0.91; in test [9], 1.07; in test [10], -0.0177. Further, the z-score in test [2] is 2.06 (inactive); in test [3] it was 0.798 (inactive); in test [4] it was 6.35 (inactive); in test [6] it was 0.0976 (inactive).
